Compounds with a hit are over-represented: about 3.5% of the library has one in this group of screens.
mHTT CaM bind – inhibitors of human mutant huntingtin-calmodulin interaction | AlphaScreen His-mHTT/GST-CaM binding, luminescence | inhibition, % at 15 µM | 190,000 compounds, 3.6% hits | AID 1671202
Pf apPOL inh – Pf-apPOL DNA polymerase inhibition; Recombinant Pf-apPOL, molecular beacon fluorescence, 1.5 h; inhibition, % at 10 µM; 210,000 compounds, 0.25% hits; AID 1794808
Hits are given with their value; ! = not confirmed by another sample. No stated cut-off is given here; in the data, active means inhibition above about 50%; inactive means the rest.

How did CCn1c(=O)c([N+](=O)[O-])c(N2CCN(Cc3ccccc3)CC2)c2ccccc21 do in these assays?
mHTT CaM bind: inactive; Pf apPOL inh: inactive

Results for Cc1ccc(C2=NC(C(C)C)NC(c3cc(Br)ccc3O)C2)cc1 (configuration not stated) ?
mHTT CaM bind: inactive; Pf apPOL inh: inactive

How did COc1ccc(C=C2Oc3cc(C)cc(O)c3C2=O)c(OC)c1OC do in these assays?
mHTT CaM bind: 75; Pf apPOL inh: inactive

Results for COc1ccc(NC(=O)C2=C(C)NC(=O)NC2c2ccc(OC)cc2OC)c(OC)c1 (configuration not stated) ?
mHTT CaM bind: 73; Pf apPOL inh: inactive

What do the screens show for `O=C(NCc1cccnc1)c1cc(-c2cccnc2)nc2ccccc12`?
mHTT CaM bind: inactive; Pf apPOL inh: inactive

How did NNC(=O)CSc1cc(C(F)(F)F)nc2ccccc12 do in these assays?
Pf apPOL inh: inactive

What do the screens show for `Cc1nnc(-c2nnc(NC3CCCCCC3)c3ccccc23)o1`?
mHTT CaM bind: inactive; Pf apPOL inh: inactive

What do the screens show for `COc1ccccc1NC(=O)C1CC(=O)N(CCc2c[nH]c3ccc(Cl)cc23)C1` (configuration not stated)?
mHTT CaM bind: inactive; Pf apPOL inh: inactive

How did CC1(C)Oc2ccccc2C2CC(c3cccs3)=NN21 (configuration not stated) do in these assays?
mHTT CaM bind: inactive; Pf apPOL inh: inactive

What do the screens show for `Cc1ccc(NC(=O)Cn2nc(C(F)(F)F)c(Cl)c2C)cc1C`?
mHTT CaM bind: inactive; Pf apPOL inh: inactive

How did O=C(CCS(=O)(=O)c1ccc(Cl)cc1)Nc1nnc(Cc2ccc3c(c2)OCO3)o1 do in these assays?
mHTT CaM bind: inactive; Pf apPOL inh: inactive

Results for CC(=O)Nc1ccccc1/C=C/c1ccc2cccc(O)c2n1 ?
mHTT CaM bind: inactive; Pf apPOL inh: inactive

Results for CCOC(=O)c1ccc(Oc2coc3c4c(ccc3c2=O)OCN(C(C)C)C4)cc1 ?
mHTT CaM bind: inactive; Pf apPOL inh: inactive

How did Cc1nc2c(C(=O)NCc3ccco3)cnn2c(C)c1Cc1cccc(Br)c1 do in these assays?
mHTT CaM bind: 51; Pf apPOL inh: inactive

What do the screens show for `CCN1CCN(C(=O)C2c3cc(OC)c(OC)cc3C(=O)N(C)C2c2ccccc2F)CC1` (configuration not stated)?
mHTT CaM bind: inactive; Pf apPOL inh: inactive

Results for COc1cc(/C=C2/NC(=O)N(Cc3ccc(Br)cc3)C2=O)cc(OC)c1O ?
mHTT CaM bind: 55; Pf apPOL inh: inactive

How did CCCC(=O)NC(c1cccs1)c1cc(Cl)c2cccnc2c1O (configuration not stated) do in these assays?
mHTT CaM bind: 100.0; Pf apPOL inh: inactive

What do the screens show for `Cc1ccc(C2CC(c3ccc(Cl)cc3)n3nnnc3N2)cc1` (configuration not stated)?
mHTT CaM bind: 54; Pf apPOL inh: inactive

Results for COc1ccc([N+](=O)[O-])cc1N=Cc1ccccc1[N+](=O)[O-] ?
mHTT CaM bind: inactive; Pf apPOL inh: inactive

What do the screens show for `OC(CN1CCN(c2ccccn2)CC1)c1ccc2c(c1)OCO2` (configuration not stated)?
mHTT CaM bind: inactive; Pf apPOL inh: inactive

Results for CCNCCNC(=O)c1c(O)c2cc(F)cc3c2n(c1=O)C(C)CC3 (configuration not stated) ?
mHTT CaM bind: 98; Pf apPOL inh: inactive

What do the screens show for `CCn1c(=O)c2c(ncn2Cc2cccc(F)c2)n(-c2ccccc2Cl)c1=O`?
mHTT CaM bind: inactive; Pf apPOL inh: inactive

How did O=c1oc2c(-c3cccc(C(F)(F)F)c3)cc(O)cc2s1 do in these assays?
mHTT CaM bind: inactive; Pf apPOL inh: inactive

What do the screens show for `Fc1ccc(CN2CCc3nc(Nc4ccc5c(c4)OCCO5)ncc3C2)c(F)c1`?
mHTT CaM bind: 58; Pf apPOL inh: inactive

How did CCCN1C(=O)Cc2ccccc2C1C(=O)NCc1ccc(OC)c(OC)c1 (configuration not stated) do in these assays?
mHTT CaM bind: inactive; Pf apPOL inh: inactive

What do the screens show for `COc1ccc(CN2CCN(Cc3ccc([N+](=O)[O-])cc3)CC2)cc1OC`?
mHTT CaM bind: inactive; Pf apPOL inh: inactive

What do the screens show for `Cc1ccccc1C(=O)N1CCCN(C2CCN(Cc3ccc(F)cc3)C2=O)CC1` (configuration not stated)?
mHTT CaM bind: 56.7; Pf apPOL inh: inactive

How did Nc1c(C(=O)O)cc(Br)c2c1C(=O)c1ccccc1C2=O do in these assays?
mHTT CaM bind: 51.8; Pf apPOL inh: inactive

How did Oc1ccccc1C=Nc1cccc(N=Cc2ccccc2O)c1 do in these assays?
mHTT CaM bind: 71; Pf apPOL inh: inactive

What do the screens show for `COc1ccc(C2/C=C\CN(C(=O)C3CCCCC3)CC(=O)N2Cc2ccc(F)cc2)cc1` (configuration not stated)?
mHTT CaM bind: inactive; Pf apPOL inh: inactive

Results for Cn1c(C(=O)NC2CC2)cc2c1CCN(Cc1ccc(F)cc1)C2 ?
mHTT CaM bind: inactive; Pf apPOL inh: inactive

What do the screens show for `Cc1c(Cl)cccc1NC(=O)N1CC2CCCN2c2ccccc21` (configuration not stated)?
mHTT CaM bind: 76.8; Pf apPOL inh: inactive

Results for COc1ccccc1N1CCN(C(=O)c2ccc3c(c2)CC(=O)N3C)CC1 ?
mHTT CaM bind: inactive; Pf apPOL inh: inactive

How did CNC(=O)N1CCCC(c2cccc(C(=O)NCc3ccc(C(F)(F)F)cc3)c2)C1 (configuration not stated) do in these assays?
mHTT CaM bind: 64.4; Pf apPOL inh: inactive

Results for COc1ccc(C2CC(C(F)(F)F)n3nc(C(=O)Nc4cc(C)ccc4O)cc3N2)cc1 (configuration not stated) ?
mHTT CaM bind: inactive; Pf apPOL inh: inactive

How did COc1ccc(C(=O)Nc2ccc3oc(-c4ccccc4)nc3c2)cc1[N+](=O)[O-] do in these assays?
mHTT CaM bind: inactive; Pf apPOL inh: inactive

What do the screens show for `CC(C)(C)c1ccc(-c2nc3cc(N)ccc3o2)cc1`?
mHTT CaM bind: inactive; Pf apPOL inh: inactive

What do the screens show for `CCOC(=O)N1CCC(NC(=O)C2CCCN(c3cc(=O)n(C)c(=O)n3CC)C2)CC1` (configuration not stated)?
mHTT CaM bind: inactive; Pf apPOL inh: inactive

What do the screens show for `Cc1ccccc1Oc1nccnc1N1CCCC(C(=O)Nc2cccc(Cl)c2)C1` (configuration not stated)?
mHTT CaM bind: inactive; Pf apPOL inh: inactive

What do the screens show for `N#CC1=C(N)Oc2c(c(=O)oc3ccccc23)C12C(=O)Nc1ccccc12` (configuration not stated)?
mHTT CaM bind: inactive

How did Cc1cccc(N2CCN(CC(O)c3ccc4c(c3)OCO4)CC2)c1C (configuration not stated) do in these assays?
mHTT CaM bind: inactive; Pf apPOL inh: inactive

How did COc1ccc(N2CC(c3nnc(NC(=O)c4cccc(Cl)c4)o3)CC2=O)cc1 (configuration not stated) do in these assays?
mHTT CaM bind: 56; Pf apPOL inh: inactive

Results for COc1nn(C)cc1C(=O)Nc1nnc(-c2ccco2)o1 ?
mHTT CaM bind: inactive; Pf apPOL inh: inactive

How did Cc1ccn2cc(C(=O)NCc3ccc(N(C)C)cc3)nc2c1 do in these assays?
mHTT CaM bind: inactive; Pf apPOL inh: inactive

How did Cc1ccc(S(=O)(=O)N2CCCC2CNC(=O)c2ccc([N+](=O)[O-])cc2)cc1 (configuration not stated) do in these assays?
mHTT CaM bind: inactive; Pf apPOL inh: inactive

What do the screens show for `CCCNC(=S)N=C(N)N1CCOCC1`?
Pf apPOL inh: inactive

What do the screens show for `CN(C)c1ccc(C(=O)N2CCC(CCOc3ccccc3F)CC2)cc1`?
mHTT CaM bind: 88; Pf apPOL inh: inactive

Results for CN(C)c1cccc(C(=O)N2CCC(CCOc3cccc(F)c3)CC2)c1 ?
mHTT CaM bind: 84; Pf apPOL inh: inactive

How did CC(C)c1ccc(NC(=O)CN2C(=O)C(c3ccc(Cl)cc3)=NC2(C)C)cc1 do in these assays?
mHTT CaM bind: inactive; Pf apPOL inh: inactive

How did CC(C)c1ccc(N2CC(C(=O)Nc3ccc(Cl)cc3Cl)CC2=O)cc1 (configuration not stated) do in these assays?
mHTT CaM bind: inactive; Pf apPOL inh: inactive

Results for CCOc1cccc(CNC(=O)C2CCc3nc(N4CCN(C(C)=O)CC4)sc3C2)c1 (configuration not stated) ?
mHTT CaM bind: inactive; Pf apPOL inh: inactive

What do the screens show for `Nc1ncc(C2=C(Cl)C(O)C(Cl)=C(Cl)C2O)s1` (configuration not stated)?
mHTT CaM bind: 100.3; Pf apPOL inh: inactive

How did Cc1ccc2[nH]c(C(=O)NC(C)C)c(N3CCCC3=O)c2c1 do in these assays?
mHTT CaM bind: inactive; Pf apPOL inh: inactive

Results for Cc1ccc(C)c(-c2cc(CN(C)C(=O)c3ccc4c(c3)OCO4)no2)c1 ?
mHTT CaM bind: inactive; Pf apPOL inh: inactive
